Rows were chosen to be rich in hits. Some 4.1% of all compounds tested hit in one or more screens of this group.
DAX1 inh-1: DAX1 (NR0B1) inhibition, primary screen; HEK293T StAR-luciferase reporter, SF-1/DAX-1 repression relief; inhibition, % at 6.8 µM; hit rate 1.1% among 370,000; AID 652010;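 active means inhibition above the mean over all tested compounds plus 3 SD, cut at about 3.6% in these data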;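 further: 0% = DAX-1 cells with DMSO and 100% = cells lacking DAX-1 with DMSO; higher inhibition means more luminescence from relief of DAX-1 repression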
hcDAF12 agonist: activates DAF-12 receptor from parasite H. contortus | hit rate 1.4% among 370,000 | activation, % at 6.8 µM | HEK293 hcDAF-12 lit1-tk-luc reporter, luminescence; 0% DMSO, 100% Δ7-dafachronic acid;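 active means activation above the mean of all tested compounds plus 3 SD, cut at about 5.5% in these data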;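 further: 100% = response to 3 µM Δ7-dafachronic acid high control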
ssDAF-12 act: S. stercoralis DAF-12 activation, primary screen | HEK293 ssDAF-12/GRIP1 lit1-tk-luc reporter, luminescence; % of 3 µM dafachronic acid response | activation, % at 6.8 µM | hit rate 1% among 370,000;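 active means activation above the mean over all tested compounds plus 3 SD, cut at about 0.9% in these data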;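 further: 0% = DMSO-only wells and 100% = 3 µM delta7-dafachronic acid wells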
DAX1 inh-2: NR0B1 (DAX1) inhibition; inhibition, % at 6.75 µM; HEK293 Gal4-DAX1 luciferase reporter, luminescence; P51843; hit rate 0.99% among 340,000;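 active means inhibition above the mean over all tested compounds plus 3 SD, cut at about 4.2% in these data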;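 further: 0% = DAX1-transfected cells with DMSO and 100% = empty-vector control cells with DMSO; inhibition shows as a rise in luminescence from relieved DAX1 repression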
Target sequence (P51843 207-470 limits assumed): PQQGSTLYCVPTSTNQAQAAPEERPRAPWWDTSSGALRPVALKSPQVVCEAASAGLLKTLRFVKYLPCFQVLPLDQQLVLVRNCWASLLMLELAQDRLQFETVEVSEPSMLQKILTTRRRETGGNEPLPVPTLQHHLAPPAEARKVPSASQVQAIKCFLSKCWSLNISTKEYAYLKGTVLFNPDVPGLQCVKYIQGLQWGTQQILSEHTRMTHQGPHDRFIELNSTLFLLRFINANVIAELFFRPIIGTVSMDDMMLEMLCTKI
hgDAF12 agonist: activates the H. glycines DAF-12 receptor ligand-binding domain | hit rate 1.8% among 370,000 | HEK293 GAL4-hgDAF12 UAS-luciferase reporter, agonist luminescence; normalized to butyrate control | activation, % at 6.8 µM;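 active means activation above a cutoff set at the mean of all screened compounds plus 3 SD, cut at about 10% in these data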;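 further: 0% = DMSO wells and 100% = sodium butyrate wells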
Active calls of the source: *.

For C=CCN(CC#CCO)Cc1ccc(OC)cc1OC the results were DAX1 inh-1 0, hcDAF12 agonist -2, ssDAF-12 act -2 and hgDAF12 agonist -1.
Screening COP(=O)(OC)C(C)NC(=O)OCc1ccccc1 (stereo not given) returned hcDAF12 agonist 1, ssDAF-12 act -2 and hgDAF12 agonist 4.
Cc1ccsc1C(=O)C1CCCN(CCO)C1 (stereo not given) was read as DAX1 inh-1 0, hcDAF12 agonist 0, ssDAF-12 act 0, DAX1 inh-2 4.8* and hgDAF12 agonist -4.
Screening CN1CC[C@@H]2CN[C@H](c3ccccc3)C[C@@H]21 returned DAX1 inh-1 0, hcDAF12 agonist 0, ssDAF-12 act 0 and hgDAF12 agonist -1.
For O=C(NCCN1CCC2(CC1)C(=O)NCN2c1ccccc1)c1cccs1 the results were DAX1 inh-1 0, hcDAF12 agonist 2, ssDAF-12 act -1 and hgDAF12 agonist 3.
For CCCCn1c(O)c(C(=O)/C=C/c2c[nH]c3ccccc23)c(=O)[nH]c1=O the results were DAX1 inh-1 0, hcDAF12 agonist 6.0*, ssDAF-12 act -1, DAX1 inh-2 1 and hgDAF12 agonist -2.
For COc1cc(C2c3cc(O)c(OC)cc3CC3C(=O)OCC32)ccc1O (stereo not given) the results were DAX1 inh-1 1, hcDAF12 agonist -1, ssDAF-12 act -1, DAX1 inh-2 4.8* and hgDAF12 agonist -2.
O=C(c1ccccc1)N1Cc2cc(Br)ccc2-n2nncc2C1 was read as DAX1 inh-1 0, hcDAF12 agonist 0, ssDAF-12 act -1 and hgDAF12 agonist 0.
Screening COc1ccc2c(c1)/C(=C/c1cnc[nH]1)C(=O)N2 returned DAX1 inh-1 -3, hcDAF12 agonist 4, ssDAF-12 act 1.1*, DAX1 inh-2 -3 and hgDAF12 agonist 0.
For O=C1Nc2ccccc2/C1=C/c1cnc[nH]1 the results were DAX1 inh-1 -2, hcDAF12 agonist -1, ssDAF-12 act 0, DAX1 inh-2 -2 and hgDAF12 agonist -5.
Screening O=C(CNCc1c(F)cccc1F)N1CCC2(CC1)OCCO2 returned DAX1 inh-1 3, hcDAF12 agonist 3, ssDAF-12 act 1 and hgDAF12 agonist 10.
Screening Cc1cc(N2CCNC[C@H]2C)ccc1N1CC[C@@H](O)C1 returned DAX1 inh-1 -1, hcDAF12 agonist 4, ssDAF-12 act -1 and hgDAF12 agonist 3.
For COc1cc2c(c(OC)c1OC)-c1ccc(O)c(=O)cc1C(NC(C)=O)CC2 (stereo not given) the results were DAX1 inh-1 1, hcDAF12 agonist 1, ssDAF-12 act 0, DAX1 inh-2 6.4* and hgDAF12 agonist -5.
Cc1ccc2cc(C=C(C#N)C#N)c(Cl)nc2c1 was read as DAX1 inh-1 0, hcDAF12 agonist 1, ssDAF-12 act 1.4*, DAX1 inh-2 -1 and hgDAF12 agonist 1.
Screening CC(C)C1C(C#N)=C(N)Oc2c1c(=O)oc1ccccc21 (stereo not given) returned DAX1 inh-1 4.0*, hcDAF12 agonist 0, ssDAF-12 act -1, DAX1 inh-2 0 and hgDAF12 agonist -2.
For Cc1cc(=O)oc2cc(OCC(=O)N3CCC(C(=O)O)(c4ccccc4)CC3)ccc12 the results were DAX1 inh-1 0, hcDAF12 agonist 0, ssDAF-12 act -1, DAX1 inh-2 4 and hgDAF12 agonist -3.
`Cc1ccc(N2C(=O)NC(=O)/C(=C\c3cn(CC(=O)O)c4ccccc34)C2=O)cc1` gave DAX1 inh-1 0, hcDAF12 agonist 4, ssDAF-12 act 1.4*, DAX1 inh-2 2 and hgDAF12 agonist 2.
Screening COCCCN=Cc1c(O)[nH]c(=S)[nH]c1=O returned DAX1 inh-1 1, hcDAF12 agonist -2, ssDAF-12 act -1, DAX1 inh-2 7.0* and hgDAF12 agonist 2.
For CC1=Nc2ccccc2/C1=C/c1c(O)n(C)c(=O)[nH]c1=O the results were DAX1 inh-1 0, hcDAF12 agonist 6.4*, ssDAF-12 act 1, DAX1 inh-2 3 and hgDAF12 agonist 2.
`O=C(NCCN1CCC2(CC1)C(=O)NCN2c1ccccc1)c1cccnc1Cl` gave DAX1 inh-1 0, hcDAF12 agonist -1, ssDAF-12 act 0 and hgDAF12 agonist -2.
`COc1ccc2[nH]c(C)c(CCNCc3cc(OC)c(OC)c(OC)c3)c2c1` gave DAX1 inh-1 -1, hcDAF12 agonist -1, ssDAF-12 act -2, DAX1 inh-2 0 and hgDAF12 agonist -2.
Screening O=C(O)Cn1cc(/C=C2\C(=O)NC(=O)N(c3ccc(Br)cc3)C2=O)c2ccccc21 returned DAX1 inh-1 0, hcDAF12 agonist 5.6*, ssDAF-12 act 1.2*, DAX1 inh-2 -1 and hgDAF12 agonist 3.
For Clc1ccccc1NC1=NCCCS1 the results were DAX1 inh-1 0, hcDAF12 agonist 0, ssDAF-12 act -1, DAX1 inh-2 0 and hgDAF12 agonist 1.
Screening CN1CCN(C(=O)COc2ccc3ccccc3c2)CC1 returned DAX1 inh-1 0, hcDAF12 agonist 1, ssDAF-12 act 0, DAX1 inh-2 0 and hgDAF12 agonist 3.
Cc1ccc(-c2nc(N(C)C3CCN(C)CC3)c3ccccc3n2)cc1 was read as DAX1 inh-1 1, hcDAF12 agonist 6.0*, ssDAF-12 act 0, DAX1 inh-2 2 and hgDAF12 agonist 6.
COCCOC(=O)C1=C(C)OC(N)=C(C(=O)OC)C12C(=O)Nc1ccccc12 (stereo not given) was read as DAX1 inh-1 0, hcDAF12 agonist 3, ssDAF-12 act 1, DAX1 inh-2 0 and hgDAF12 agonist 1.
`CCc1cc2c(N3CCN(C)CC3)ncnc2s1` gave DAX1 inh-1 0, hcDAF12 agonist 0, ssDAF-12 act -1, DAX1 inh-2 0 and hgDAF12 agonist -2.
For COc1ccc2c(c1OC)C(=O)OC2C1c2cc3c(cc2CCN1C)OCO3 (stereo not given) the results were DAX1 inh-1 0, hcDAF12 agonist 0, ssDAF-12 act -2, DAX1 inh-2 1 and hgDAF12 agonist 7.
`Cc1cc(N2CCNC[C@H]2C)ccc1N1CC[C@H](O)C1` gave DAX1 inh-1 1, hcDAF12 agonist -2, ssDAF-12 act -1 and hgDAF12 agonist -3.
For CN(C)C(=O)Oc1ccc(OCc2nc3ccccc3[nH]2)cc1 the results were DAX1 inh-1 3, hcDAF12 agonist 3, ssDAF-12 act 0, DAX1 inh-2 -2 and hgDAF12 agonist 11*.
For O=C(CN1CC(c2ccccc2)CC1=O)Nc1ccc(F)cc1 (stereo not given) the results were DAX1 inh-1 -1, hcDAF12 agonist -2, ssDAF-12 act -2, DAX1 inh-2 5.2* and hgDAF12 agonist 2.
